Results on 92 molecules are retold here after PubChem BioAssay AID463173 (ICCB-Longwood Screening Facility, Harvard Medical School, 2010).

SMILES strings stand for the structures. Hit rate of the full screen: of about 52,000 compounds, about 1,700 (3.3%) were called active. Cut-off read from the data, not from the text of the source: active = survival mostly below about 52% (no sharp cut-off); inactive = mostly above about 56%. Only a selection was taken, and actives are over-represented in it overall.

The test system of the test is Wild type. In words: growth inhibition of S. aureus wild type versus tarO mutant, primary screen, teichoic acid synthesis inhibitors, RN4220, OD600 (AID 463173). To be noted: S. aureus RN4220 wild type/DeltatarO growth, OD600, 18 h, active compounds read low, screened at 18.75 µg/mL (by protocol).
For the molecule `CCn1cc(C(=O)NCCCN(CC(C)C)CC(C)C)c(=O)c2cc(S(=O)(=O)N3CCc4ccccc4C3)ccc21`, the survival is 80% (inactive).

For `Cc1ccccc1Cn1c(=O)n(CCc2ccccc2)c(=O)c2ccccc21`, the survival was 4% (active). The value for `Cc1ccc(-n2ncc(C(=O)N3CCN(c4ncccn4)CC3)c2C2CCN(C(=O)OC(C)(C)C)CC2)cc1` was 71% (inactive). Next, `CCN1CCN(c2oc(-c3ccc(COc4ccc(OC)cc4)o3)nc2C#N)CC1`: 75% (inactive); `COc1cccc2sc(N3CCN(C(=O)CCS(=O)(=O)c4ccc(F)cc4)CC3)nc12`: 87% (inactive). Next, `CC1CCCCN1CC(=O)N1CCN(C(=O)CN2CCCCC2C)CC1` (configuration not stated): 106% (inactive); `C1CN(C(N2CCOCC2)N2CCOCC2)CCO1`: 104% (inactive).

As for `CCC(C)NS(=O)(=O)c1ccc(N2CCCCS2(=O)=O)cc1` (configuration not stated), the survival is 135% (inactive). The value for `COc1cc(-c2ccno2)ccc1S(=O)(=O)N1CCN(c2cccc(Cl)c2)CC1` was -3% (active). The value for `CCCn1c(SCC(=O)N2CCCC2)nnc1C(C)C` was 105% (inactive); that for `COc1ccc(C2Nc3ccccc3-n3c(-c4ccccc4)c4c(=O)n(C)c(=O)n(C)c4c32)cc1` (configuration not stated) was -3% (active).

Regarding `Cc1nc2c(C(=O)N(C)Cc3ccccc3)c[nH]n2c(=O)c1Cc1ccc(Cl)cc1`, the survival was 94% (inactive). The value for `COc1ccc2c(c1)c1c(c(=O)n(Cc3ccccc3)c(=O)n1Cc1ccccc1Cl)n2C` was 84% (inactive); that for `N#Cc1c(-n2ncnc2-c2cccc(Br)c2)sc2c1CCCCC2` was 45% (inactive); that for `CCOC(=O)c1cnc2ccc(OCC)cc2c1NCCc1ccc(OC)c(OC)c1` was 133% (inactive). The value for `Cc1ccc(-c2nnn3c2nc(NC2CCC(C)CC2)c2ccccc23)cc1` (configuration not stated) was 4% (active); that for `CCc1nnc(SCc2cccc(Cl)c2)c2cc3sccc3n12` was 2% (active); that for `CC1=C(c2ccc(C(C)C)cc2)S(=O)(=O)N=C1N1CCC(C(=O)NCc2ccc(C)o2)CC1` was 63% (inactive). The value for `CC1CCN(S(=O)(=O)c2ccc3nc(N4CCN(c5ccc(F)cc5)CC4)ccc3c2)CC1` was 92% (inactive). For the molecule `Cc1ccc(C(c2sc3nc(-c4ccco4)nn3c2O)N2CCC3(CC2)OCCO3)cc1` (configuration not stated), the survival was 70% (inactive). Turning to `COc1ccc(S(=O)(=O)c2c(Nc3ccc(C)cc3)sc(C(=O)c3ccc4c(c3)OCO4)c2N)cc1`, the survival is 143% (inactive). Next, `CC(=O)Nc1cccc(C(=O)NCc2ccc3c(c2)CCN3C(=O)c2ccccc2)c1`: 63% (inactive); `COCCCNC(=O)c1cc2cc(S(=O)(=O)N3CCCCC3)ccc2n1C`: 73% (inactive). The value for `CCOc1ccc(NC(=O)CSc2ncc3c(n2)-c2cc(Cl)ccc2N(C)S3(=O)=O)cc1` was -3% (active); that for `CC(=O)Nc1cccc(NC(=O)C(=O)NCCc2csc3nc(-c4ccccc4F)nn23)c1` was 57% (inactive). For `CC(=O)c1cccc(NC(=O)CSc2nc3ccccc3nc2Cc2ccc(F)cc2)c1`, the survival is 73% (inactive). Next, `Cc1cccc(OCCCn2c(CCNC(=O)C(C)(C)C)nc3ccccc32)c1`: 84% (inactive); `Cc1cccc(OCC(=O)Nc2ccc(C(=O)OCc3cc(=O)n4nc(C5CC5)sc4n3)cc2)c1`: -4% (active); `CC(O)c1nc2ccccc2n1Cc1ccccc1` (configuration not stated): 100% (inactive). On to `Cc1ccc(CNC(=O)CN2Cc3ccccc3C2=O)cc1`, for which the survival was 76% (inactive).

`Cc1ccc(-c2cc3nc(-c4ccccc4)cc(C(F)(F)F)n3n2)cc1`: the survival was 80% (inactive). Consider `CC(C)(C)c1ccc(C2Sc3ccccc3NC3=C2C(=O)c2ccccc23)cc1` (configuration not stated), for which the survival was 82% (inactive).

Take `CCc1ccc2nc(N(CCN(CC)CC)C(=O)c3ccco3)sc2c1`: the survival is 53% (inactive). The value for `O=C(NCc1ccccc1Br)c1ccc(-n2cnc3cccnc32)cc1` was 152% (inactive); that for `Cc1ccc(-c2nn(CC(=O)NC3CCCCC3)c3c2cnc2ccccc23)cc1` was 75% (inactive). Next, `CCCCN(CCCC)C(=O)c1cc2c(=O)n3cccc(C)c3nc2s1`: -2% (active). The value for `COc1ccccc1OC(C)C(=O)NCC1(N2CCOCC2)CCCCC1` (configuration not stated) was 87% (inactive); that for `O=C(NC1CCCCC1)c1ccc(CSc2nc3cccnc3n2Cc2ccc(F)cc2)cc1` was 19% (inactive).

With `COc1ccc(CNC(=O)c2ccc(-c3nc(CSc4ccc(C)cc4)c(C)o3)cc2)c(OC)c1`, the survival is 1% (active). The value for `CCc1ccc(C2c3c(-c4cc(C)ccc4O)n[nH]c3C(=O)N2Cc2cccnc2)cc1` (configuration not stated) was 74% (inactive); that for `O=C(CCS(=O)(=O)c1ccc(Br)cc1)Nc1ccc(F)cc1F` was 53% (inactive). Next, `Cc1ccc(S(=O)(=O)NCC(c2ccc(N(C)C)cc2)N2CCOCC2)cc1` (configuration not stated): 65% (inactive).

For the molecule `Cc1ccc(C(=O)c2cn(Cc3ccc(F)cc3)c3nc(C)ccc3c2=O)cc1`, the survival was 95% (inactive). Turning to `CC(=O)c1ccc(OC(=O)c2c(-c3ccccc3Cl)noc2C)cc1`, the survival is 56% (inactive). As for `COc1ccc2c(c1)CCc1c(C(=O)Nc3c(C)nn(Cc4ccccc4)c3C)noc1-2`, the survival is 92% (inactive). Next, `CCN(CC)CCCNC(=O)c1c(C)oc2ncn(CC(C)C)c(=O)c12`: 81% (inactive); `Cc1ccc(-c2nc(-c3cc4cccc(OCc5cccc(C)c5)c4oc3=O)no2)cc1`: 71% (inactive); `Cc1ccc(-n2ncc3c(NCCc4ccccc4)ncnc32)cc1Cl`: 65% (inactive). Next, `COc1cccc(NC(=O)Cn2cc(C(=O)C3CCCCC3)c3ccccc32)c1`: 73% (inactive); `CN1CCc2c(sc(NC(=O)CSc3ccccc3)c2-c2nc3ccccc3s2)C1`: 80% (inactive); `CCCCN(CCCNC(=O)CN1N=C(c2ccccc2)CCC1=O)c1ccccc1`: 72% (inactive). Next, `CCN(Cc1ccccc1)C(=O)Cn1cc(S(=O)(=O)Cc2cccc(Cl)c2)c2ccccc21`: 75% (inactive); `Clc1ccc2[nH]c3nc4ccccc4nc3c2c1`: 104% (inactive); `Cc1cccc(CNC(=O)c2ccc3oc(=O)n(Cc4ccccc4)c3c2)c1`: 60% (inactive).

On to `O=C(NCc1ccc2c(c1)CCN2C(=O)c1ccccc1)c1cc2ccccc2[nH]1`, for which the survival was 1% (active). As for `COc1ccc(CNC(=O)CCCn2ccc3cc(S(=O)(=O)N4CCCC4)ccc32)cc1`, the survival is 75% (inactive). Turning to `COC(=O)c1ccccc1NC(=O)CSc1nc(-c2ccccc2)cc(C(F)(F)F)n1`, the survival is 19% (active). Next, `Cc1ccc(NC(=O)C2CC(=O)n3cnnc3N2)cc1Cl` (configuration not stated): 105% (inactive).

As for `COc1ccc(CCN2C(=O)c3[nH]nc(-c4ccccc4O)c3C2c2ccc(OC)cc2)cc1` (configuration not stated), the survival was 58% (inactive). The value for `O=C(Nc1ccc(Cl)cc1)c1ccc2oc(=O)n(Cc3ccccc3)c2c1` was 63% (inactive); that for `Cc1ccc(-n2c(SCC(=O)N3CCC(C)CC3)nc3c([nH]c4ccccc43)c2=O)cc1` was -6% (active). Consider `CCOC(=O)c1cccc(NC(=O)N2CCC(CN3CCc4ccccc4C3)CC2)c1`, for which the survival was 71% (inactive). As to `CCC1CCCCN1C(=O)c1sc(-n2nc(C)c(Cc3ccccc3)c2C)nc1C` (configuration not stated), the survival is 72% (inactive). As to `CC(C)S(=O)(=O)c1oc(-c2ccc(F)cc2)nc1S(=O)(=O)c1ccc(F)cc1`, the survival is 26% (inactive). Turning to `O=C(Nc1cccc(Cl)c1)C1CCCN(c2ncnc3c2nc2n3CCCCC2)C1` (configuration not stated), the survival was 36% (inactive). Take `Cc1ccc(C)c(N2CCN(C(=O)C3CCN(S(=O)(=O)c4cn(C)cn4)CC3)CC2)c1`: the survival is 75% (inactive). Next, `Cc1c(C(=O)NCc2ccccc2Cl)sc2nc[nH]c(=O)c12`: 82% (inactive); `Cc1ccc(Cn2cc(S(=O)(=O)c3ccccc3)c(=O)c3cc(F)c(N4CCOCC4)cc32)cc1`: 58% (inactive); `CC1CCN(C(=O)c2cc(-c3ccc(Br)cc3)on2)CC1`: 78% (inactive).

Take `CCC(=O)N1CCc2cc(Br)cc(S(=O)(=O)N3CCN(c4ccccc4OC)CC3)c21`: the survival was 72% (inactive). The value for `COCCNC(=O)Cn1cc(/C=C(\C#N)C(N)=O)c2ccccc21` was 114% (inactive); that for `Cc1ccc(NC(=O)c2cc(S(=O)(=O)N3CCC4(CC3)OCCO4)ccc2F)cc1Cl` was 87% (inactive); that for `CCc1nc2ccccc2n1CCO` was 101% (inactive). The value for `COc1ccc(CNC(=O)c2cc3c(=O)n(Cc4cccs4)ccc3nc2C)cc1` was 10% (active); that for `CCOc1ccc(NC(=O)CCSc2nc(-c3ccc4c(c3)OCO4)cc(C(F)(F)F)n2)cc1` was 72% (inactive). As to `CC(C)(C)c1ccc(-c2noc(CCC(=O)Nc3cccc(Cl)c3)n2)cc1`, the survival is 87% (inactive). The value for `FC(F)(F)c1cccc(-c2nnn3c2nc(NC2CCCCC2)c2ccccc23)c1` was 28% (inactive). Turning to `Clc1ccccc1Cn1c(-c2cccs2)nc2ccccc21`, the survival was -3% (active).

`CCOC(=O)Cn1cnc2c(cnn2-c2ccc(C)c(C)c2)c1=O`: the survival was 72% (inactive). The value for `COc1ccc(CNS(=O)(=O)c2cc3c(cc2C)n(C)c(=O)c(=O)n3C)cc1` was 77% (inactive). Turning to `C/C(=N\Nc1nc2sc3c(c2c2ncnn12)CC(C)(C)OC3)C(=O)O`, the survival is 102% (inactive). The value for `CN(C(=O)CSc1nc(C2CCCC2)nc2c1c(=O)n(C)c(=O)n2C)c1ccccc1` was 128% (inactive); that for `Cc1ccc(NC(=O)N2CCN(c3cc(-c4noc(C)n4)ccc3C)CC2)c(C)c1` was 72% (inactive). Next, `CC(C)(C)c1ccc(OCCCC(=O)N2CCOCC2)cc1`: 102% (inactive). Next, `Cc1ccc2c(CNCCc3ccc(Cl)cc3)c(C(=O)O)n(Cc3ccc(F)cc3)c2c1`: 4% (active). Regarding `Cc1nc2ccn(Cc3cccs3)c(=O)c2cc1C(=O)NCc1ccc(Br)cc1`, the survival was 82% (inactive).

For the molecule `COc1cc(C)cc2oc(=O)c(CC(=O)NCCc3ccc(Cl)cc3)c(C)c12`, the survival was 118% (inactive). Next, `COc1cccc(NC(=O)CSc2nc3c([nH]c4ccccc43)c(=O)n2-c2ccccc2)c1`: 67% (inactive). Next, `CCCCN1C(=O)C(O)(CC(=O)c2ccc(CC)cc2)c2cc(Br)ccc21` (configuration not stated): 2% (active). Turning to `CN(Cc1ccccc1)S(=O)(=O)c1nnc(NC(=O)c2cccc(Cl)c2)s1`, the survival is -1% (active). For `COc1ccc(S(=O)(=O)NCCc2csc3nc(-c4ccccc4)nn23)cc1OC`, the survival was 71% (inactive). Next, `Cc1ccc(NC(c2nnc(-c3ccccc3)o2)c2ccccc2F)c(Cl)c1` (configuration not stated): 91% (inactive).
